Compounds with a hit are over-represented: about 12% of the library has one in this group of screens.
Insulin prom up: MIN6 insulin promoter up-regulation; 0.3% of 190,000 active; z-score at 5 µM; AID 1625; MIN6 insulin promoter-GFP reporter, high-content imaging; hits give high values;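 active means z-score above 3 at 5 µM with at least 500 cells counted in the well; inconclusive means wells under 500 cells, flagged as cytotoxic or low count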
Insulin prom inh: TRM-6 insulin promoter activity inhibition; TRM-6 cells (human fetal islet line), insulin promoter-eGFP reporter, imaging; reporter expression induced with tamoxifen; 0.9% of 130,000 active; inhibition, % at 2 µM; AID 1273;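 active means inhibition above the mean plus 3 SD, with well images judged a real hit on visual review, cut at about 60% in these data, passing the limit was not always enough; inconclusive means inhibition over the cutoff but images rejected on review; inactive means inhibition not above the cutoff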
WT yeast gro inh: growth inhibition of WT yeast, mitochondrial fusion screen; inhibition, % at 10 µM; AID 1362; 2.1% of 190,000 active; mitochondrial fusion phenotypic screen, WT strain; in the data active means inhibition above about 58%; tested in S. cerevisiae
ROMK primary: modulates human ROMK potassium channel activity; Tet-inducible ROMK, thallium flux fluorescence; actives lie on both sides; B-score at 10 µM; 2% of 130,000 active; AID 1918;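 active means signal ratio slope over the read window, or its plate-corrected B-score, at least 3 SD from the plate mean, either direction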;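 further: B-score of the F/F0 ratio slope over 7 to 12 s after thallium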
Lmaj promast: Leishmania major promastigote growth inhibition | Leishmania major promastigotes, resazurin fluorescence viability | inhibition, % at 10 µM | 9% of 200,000 active | AID 1063; in the data active means inhibition above about 50%;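 further: promastigotes grown with compound for 44 hours at 28 °C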
Cl transport mod: KCC2 (human) Cl- transport modulation | 2.2% of 190,000 active | AID 1456 | B-score of Tl+ flux slope (higher = more flux/activation; lower = inhibition) at 10 µM | KCC2 cells, thallium flux FluoZin-2 fluorescence | Q9H2X9;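 active means thallium flux slope and its plate-corrected score both differing from the plate sample mean at a set confidence after two filtering rounds, in either direction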;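 further: slope of fluorescence scaled to starting intensity during 10 to 20 s after thallium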
* hit, by the source's call; ? = inconclusive; . = not tested or not shown.

SMILES	Insulin prom up	Insulin prom inh	WT yeast gro inh	ROMK primary	Lmaj promast	Cl transport mod
CC(NC(=O)COC(=O)c1cc(NS(=O)(=O)c2ccc(Cl)c([N+](=O)[O-])c2)ccc1O)C1CC2CCC1C2 (stereo not drawn)	0.47	-83.3	-5.6	-0.11	-9.1	-0.414
CC(C)(C)N=C1NC(=NC(C)(C)C)c2ccccc21	-0.86	-38.9	5.0	.	65.6*	-3.38
OCC1(CC2CCCCO2)CCN(Cc2ccccc2-c2ccco2)CC1 (stereo not drawn)	-0.19	.	-3.0	-0.424	-1.2	0.3
O=C1C2C(c3ccccc3)C=CC(c3ccccc3)C2C(=O)N1CCO (stereo not drawn)	0.13	.	1.6	0.272	-3.1	.
O=C(NCc1ccc2c(c1)OCO2)C1CCC(CNc2c(N3CCCC3)c(=O)c2=O)CC1 (stereo not drawn)	-0.61	0.0	8.1	.	-3.4	0.411
COc1cccc(-n2nnnc2SCC(=O)NC2CCCC2)c1	0.09	75.0*	19.3	0.191	34.0	-0.0886
Cc1cccc(-c2ncc(CN3CCN(C4CCCC4)C(CCO)C3)cn2)c1 (stereo not drawn)	-1.27	28.6	-0.1	.	63.6*	-0.174
Cn1cc(CCNC(=O)CCc2nnc(CCCCc3ccccc3)o2)cn1	-0.21	.	8.3	0.573	-5.4	0.0699
Cc1ccc(C(=O)N/C(=C\c2ccc(-c3ccc(Cl)cc3)o2)C(=O)NCCCN(C)C)cc1	-0.13	.	4.2	-2.78	100.7*	-0.466
Fc1ccc(CSc2nsc(SCc3ccc(F)cc3)n2)cc1	-0.19	34.5	31.2	-0.0128	-8.3	1.06
O=C(Nc1ccccc1N1CCN(c2ccc(F)cc2)CC1)c1ccccc1	1.39	-58.3	-16.2	.	-5.1	-0.0482
Cc1cc(C)c(S(=O)(=O)c2ccccc2C)c(SCC(C)C)n1	-3.18	-32.1	49.2	.	92.0*	.
Nc1nc(Cl)nc2ccc(Br)cc12	.	29.0	1.7	0.273	7.9	1.86
COc1ccccc1Nc1nc(NCC2CCCO2)c2ccccc2n1 (stereo not drawn)	-1.97	-38.5	24.5	.	100.0*	-1.49
Cc1nn(-c2ccccc2)c(/N=C/c2ccc(O)cc2)c1-c1ccccc1	-0.61	-43.2	4.9	2.47	52.4*	0.156
CC(c1cccs1)N(Cc1ccco1)C(=S)Nc1ccc(F)c(Cl)c1 (stereo not drawn)	-0.93	-22.2	78.5*	-0.794	19.5	-0.194
COc1ccc(OCC(=O)Nc2ccc(S(=O)(=O)N3CCN(C)CC3)cc2)cc1	-0.39	.	7.7	0.0363	-6.2	0.0534
COc1ccc(C(=O)NC(=S)Nc2ccc(CN3CCOCC3)cc2)cc1	0.01	.	.	.	.	0.303
Cc1c(NC(=O)C(C)OC(=O)c2cccc(S(=O)(=O)N3CCOCC3)c2)c(=O)n(-c2ccccc2)n1C (stereo not drawn)	-1.42	.	.	.	.	0.247
OCC1(CCCc2ccccc2)CCN(Cc2cnc(N3CCOCC3)s2)CC1	-0.29	.	2.9	0.304	78.8*	-0.0174
CC(C)(C)[C@H]1C=C(C(=O)NCc2nc3ccccc3[nH]2)O[C@@H](OCCCCO)C1	-0.25	.	5.7	.	3.8	-1.15
O=S(=O)(NCc1csc(-c2cccnc2)n1)c1ccc2c(c1)OCCO2	-0.12	-14.3	23.9	.	3.5	0.0496
CC(=O)N1CCc2c(sc3c2c(=O)n(-c2ccccc2)c(=O)n3Cc2ccccc2Cl)C1	0.02	-53.6	-5.2	.	98.0*	-0.462
C/C(=N\OCC(=O)NC12CC3CC(CC(C3)C1)C2)c1cc2ccccc2o1	0.28	.	65.8*	.	8.3	0.476
O=C(c1cccc(Br)c1)N1CCN(S(=O)(=O)N2CCOCC2)CC1	-0.73	26.7	-8.2	0.694	-1.4	-1.21
SMILES	Insulin prom up	Insulin prom inh	WT yeast gro inh	ROMK primary	Lmaj promast	Cl transport mod
O=C1NC(=NCc2ccccc2)S/C1=C/c1ccc(O)cc1	-0.1	-158.6	-18.8	.	63.1*	-3.41
C(=N\Nc1ncnc2ccccc12)/c1ccccc1	-0.95	77.8*	12.2	0.0327	-13.1	-0.457
O=C(c1cc(-c2ccncc2)nc2ccccc12)N1CCN(S(=O)(=O)/C=C/c2ccccc2)CC1	-0.57	55.9	-2.7	.	97.5*	0.723
COc1ccc(-c2[nH]c(-c3cccc(OC)c3)nc2SCC(=O)NC2CCCC2)cc1	0.32	19.1	-5.5	0.0366	58.5*	-1.47
COc1cc2c(cc1OC)C(C)N(C(=O)c1cccs1)CC2 (stereo not drawn)	0.49	.	-14.4	0.84	2.7	0.0158
Cc1cc(OCCCn2ccnc2)cc(C(C)C)c1	-0.95	.	38.5	-0.719	78.3*	0.528
CCOC(=O)c1c(NC(=O)CSc2nnc3c(n2)[nH]c2ccccc23)sc2c1CCN(C)C2	.	-50.0	.	.	100.4*	0.00322
CCCN1C(=O)/C(=C\C=C2/Sc3ccccc3N2CC)SC1=S	0.32	-387.8	12.6	0.99	1.0	.

Compound activity deposited in PubChem by several laboratories.
